Shown is part of a subset that was picked to be rich in hits.
TbREL1 inh = TbREL1 inhibition, primary screen | P86926 | 0.49% of 89,000 active | TbREL1 RNA ligation, FRET fluorescence | AID 1117264 | inhibition, % at 9.66 µM;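 active means inhibition above the mean inhibition across all screened compounds plus 3 SD, cut at about 11% in these data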
Target sequence (P86926 whole entry, looked up): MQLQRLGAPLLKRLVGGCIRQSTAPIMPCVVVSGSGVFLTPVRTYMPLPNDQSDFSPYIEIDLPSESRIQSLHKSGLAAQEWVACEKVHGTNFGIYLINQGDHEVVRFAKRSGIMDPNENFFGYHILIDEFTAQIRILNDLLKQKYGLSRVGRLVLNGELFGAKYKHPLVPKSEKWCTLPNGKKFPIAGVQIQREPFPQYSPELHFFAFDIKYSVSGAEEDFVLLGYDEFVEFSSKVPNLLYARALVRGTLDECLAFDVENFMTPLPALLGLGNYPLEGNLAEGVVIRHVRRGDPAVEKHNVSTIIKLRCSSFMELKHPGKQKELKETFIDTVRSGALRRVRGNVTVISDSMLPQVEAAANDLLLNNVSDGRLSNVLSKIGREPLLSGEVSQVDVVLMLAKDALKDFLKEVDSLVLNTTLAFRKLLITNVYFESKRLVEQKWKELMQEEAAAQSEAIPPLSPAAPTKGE
TbREL1 conf = TbREL1 inhibition, confirmation; 37% of 390 active; inhibition, % at 9.66 µM; shares compounds with TbREL1 inh; TbREL1 RNA ligation, FRET fluorescence;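 active means mean inhibition across replicates above a set limit taken from the earlier primary screen, cut at about 11% in these data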
A number is an active result; i = inactive.

SMILES | TbREL1 inh | others
COc1ccc(NC(=O)NNC(=O)CCn2nc(C)c([N+](=O)[O-])c2C)cc1OC | i
c1ccc(CCNCCCOc2cccc3ccccc23)cc1 | 12.3 | TbREL1 conf=i
O=C(CSc1nnc(-c2ccco2)n1-c1ccc(Cl)cc1)Nc1ccccc1-c1ccccc1 | i
O=C(CSc1nnc(-c2ccc(Cl)cc2)n1Cc1ccco1)Nc1cccc2ccccc12 | i
N#C/C(=C/c1ccc(O)c(O)c1)C(=O)NCc1ccc(Cl)cc1 | 46.2 | TbREL1 conf=i
C=CCNc1nc(NCc2cccc(OC)c2)c2sc(-c3ccccc3)cc2n1 | i
O=C(CNS(=O)(=O)c1ccccc1)N1CCN(c2ccccn2)CC1 | i
COC(=O)c1sccc1NC(=O)c1cccc(OC)c1 | 50 | TbREL1 conf=i
COC(=O)[C@]12C[C@H](CC(=O)NCc3cccc4ccccc34)C(=O)N(Cc3ccc(Cl)cc3Cl)C1=C[C@H](C(C)C)O[C@@H]2C1CC1 | i
O=C(CCCN1C(=O)/C(=C\c2ccccc2)SC1=S)Nc1ccc(O)cc1 | i
O=C(O)c1ccccc1-c1ccc(C=c2sc3nc4cc(Br)cnc4n3c2=O)o1 | 45 | TbREL1 conf=48
c1ccc(SCc2cn3cccnc3n2)nc1 | i
CCCCOCCCNC(=O)C[C@@H]1C[C@@]2(C(=O)OC)CC(C)(C)CC=C2N(CCc2ccc(OC)c(OC)c2)C1=O | i
NS(=O)(=O)c1cccc(NC(=O)CCc2ccc(S(=O)(=O)N3CCOCC3)cc2)c1 | i
CC1CCN(CCCNS(=O)(=O)c2cc3c(cc2Br)CCN3C(=O)C2CC2)CC1 | i
COc1cccc2cc(C(=O)N3CCN(c4ccccc4F)CC3)c(=O)oc12 | i
O=C(NCC(c1ccccc1)c1ccccc1)[C@H](Cc1c[nH]c2ccccc12)NC1(C(=O)NC2CCCCC2)CCCC1 | i
COC(CNC(=O)[C@H](Cc1ccccc1)NC1(C(=O)NC2CCCCC2)CCC1)OC | i
O=C(Cn1c(=O)oc2ccccc21)c1ccccc1 | i
CC(=O)C1=C(C)N(Cc2ccc(Br)cc2)C(=S)NC1c1cccc(Cl)c1 (configuration not stated) | i
CN(C)CCCNC(=O)C[C@@H]1CC[C@@H]2[C@H](COc3ccc(NC(=O)c4cccc(F)c4)cc3C(=O)N2C)O1 | i
COc1cc([N+](=O)[O-])cc2cc(C(=O)N3CCN=C3c3ccccc3)c(=O)oc12 | 11 | TbREL1 conf=i
O=C(N/N=C/c1cccc(OC(=O)c2cccc(Br)c2)c1)c1cccnc1 | i
CCn1c2ccccc2c2cc(NC(=O)COC(=O)c3cc(Cl)cc(Cl)c3)ccc21 | i
CC(NCc1ccco1)C(=O)N1CCCN(C)CC1 (configuration not stated) | i
SMILES | TbREL1 inh | others
Cc1ccc(NC(=O)Cc2cccc(OC(F)(F)F)c2)c(S(=O)(=O)N2CCOCC2)c1 | i
COc1ccc(CNC2CCC23CCCCC3)cc1OC (configuration not stated) | i
CN1CCCCC(NC(=O)c2ccc(C#N)cc2)C1=O (configuration not stated) | i
Cc1occc1C(=O)NCc1nc(-c2ccc(Cl)cc2)no1 | i
COc1cc2c(cc1NC(=O)CSc1nnc(-c3ccccc3C)n1Cc1ccco1)oc1ccccc12 | i
CC1=C2NC(N)=[N+](Cc3ccc4c(c3)OCO4)CC2NOC1 (configuration not stated) | i
CCCCNC(=O)O[C@H]1CC[C@@]23CCCN2C(=O)CCC[C@H]3C1 | 13 | TbREL1 conf=i
CSc1ccc(-c2cnc(N3CCC(C(N)=O)CC3)s2)cc1 | i
CCCOc1ccc(N)cc1N | 12 | TbREL1 conf=i
O=C(CSc1nnc(NC(=O)c2ccco2)s1)Nc1ccc(F)cc1 | i
O=C(CSc1cc(Cl)ccc1Cl)N/N=C/c1ccc[nH]1 | i
N#C/C(=C/c1cccc(O)c1)C(=O)NCc1ccc(Cl)cc1 | i
Cc1cc(N2CCN(C(=O)OC(C)(C)C)C[C@H]2C)ccc1N1CCS(=O)(=O)CC1 | i
O=C(NCc1ccccc1Cl)O[C@H]1CC[C@@]23CCCN2C(=O)CCC[C@H]3C1 | i
COC(=O)[C@@H](N[C@H](/C=C/c1ccccc1)[C@@H](O)Cc1ccccc1)c1ccccc1 | i
CCN=C1NC(c2ccccc2C(F)(F)F)C(C(=O)OC)=C(C)N1C (configuration not stated) | i
CCOC(=O)[C@]12CCCC=C1N(CCc1ccc(OC)c(OC)c1)C(=O)[C@H](CC(=O)NCc1ccc(C)o1)C2 | i
CC(C)c1cc(C(=O)O)c2ccccc2n1 | 13.0 | TbREL1 conf=i
CCc1ccc(CCNC(=O)OC2CC3CC2[C@H]2CCCCN2[C@H]3Cc2ccccc2)cc1 (some centres not stated) | i
Cc1ccc(-n2c(SCC(=O)Nc3ccc4c(c3)OCCO4)nnc2-c2ccccn2)cc1 | i
CCOC(=O)CNC(=O)CSc1nc2ccccc2c(=O)n1-c1ccc(Cl)cc1 | i
Cc1c(Cl)c(-c2n[nH]c(=S)n2-c2ccccc2)nn1C | i
COc1cc2c(cc1OC)C(c1ccc(Cl)cc1)=NCC2 | i
Cc1ccc(-n2c(-c3ccccc3)n[nH]c2=S)cc1 | i
COc1ccc(C[C@H]2CN3C(=NC[C@H]3Cc3ccccc3)N2CCNC(=O)CCC2CCCCC2)cc1 | 11 | TbREL1 conf=19
SMILES | TbREL1 inh | others
C=CCc1ccc(OCCCNCc2ccccc2)c(OC)c1 | 11.8 | TbREL1 conf=i
CC(C)(C)c1csc(NC(=O)Cn2c(=O)oc3ccccc32)n1 | i
CCOC(=O)C1=C(C)N(C)C(=O)NC1c1cccc([N+](=O)[O-])c1 (configuration not stated) | i
CN1CC(O)([C@H](Cc2ccccc2)NC(=O)OC(C)(C)C)OCC1C(=O)NCc1cccc2ccccc12 (some centres not stated) | 11.1 | TbREL1 conf=i
Cc1ccc(CN2CCCCC(NC(=O)Nc3ccccc3F)C2=O)cc1 (configuration not stated) | i
Cc1c(NC(=O)C2CCCN(S(=O)(=O)c3ccc(Br)s3)C2)c(=O)n(-c2ccccc2)n1C (configuration not stated) | i
O=C(CSc1nc2ccccc2nc1N1CCCCC1)N1CCN(S(=O)(=O)c2ccccc2)CC1 | i
Cc1nc(S/C(=C\c2ccc(-c3ccc(C(=O)O)c(Cl)c3)o2)C(=O)O)n[nH]1 | 58 | TbREL1 conf=23
Cc1ccc(CSc2nnc(-c3n[nH]c4c3CCC4)n2N)cc1 | i
Cc1n[nH]c(=S)n(NC(=O)/C=C/C(=O)Nn2c(=S)[nH]nc(C)c2=O)c1=O | 20 | TbREL1 conf=15
COc1ccc(C(=O)N[C@H]2CC[C@@]34CCCN3C(=O)CCC[C@H]4[C@H]2C)cc1 | i
C[C@@H]1C[C@H]2O[C@@H]2/C=C\C=C\C(=O)Cc2cc(O)cc(O)c2C(=O)O1 | i
CCn1c(SCC(=O)NN=Cc2ccc(C(=O)O)cc2)nc2ccccc21 | i
COc1ccc2c3c([nH]c2c1)[C@]1(CCNC=O)Nc2ccccc2C1=NCC3 | 11.5 | TbREL1 conf=i
CCOC(=O)[C@@]12CCCC=C1N(CCc1ccc(Cl)cc1)C(=O)[C@H]2CC(=O)N1CCSCC1 | i
COc1ccc(C[C@H]2CN3C(=NC[C@@H]3Cc3ccc(O)cc3)N2CCNC(=O)c2ccc(C)c(Br)c2)cc1 | i

Bioassay records deposited in PubChem BioAssay by The Scripps Research Institute Molecular Screening Center.
